Among the data in PubChem BioAssay (EPA / NIEHS) are outcome and AC50 values, retold here.

Broadly, the AC50 is the concentration giving half of the maximal activity seen.

Each structure is given as a SMILES string. Active and inactive are the calls of the source. Rule for the calls: active = hit-call score of the fitted dose curve at least 0.9, where 1 is the maximum; inactive = score below 0.9.

Read-out in the test: Glutamate-cysteine ligase regulatory (GCLM), GCLM (gene 2730)
Kind of test: LTEA_HepaRG_GCLM: Life Technologies and Expression Analysis (LTEA) Assay for Glutamate-cysteine ligase regulatory (GCLM) using HepaRG (AID 2283500). Particulars: mRNA level, 48 h; actives raise or lower the signal. The method, then:
LTEA_HepaRG is a cell based, multiplexed-readout assay that uses HepaRG, a human liver cell line, with measurements taken at 48 hours after chemical dosing on a 96-well plate.LTEA_HepaRG_GCLM is one of 102 assay component(s) measured in the LTEA HepaRG cell culture assay. It is a marker of Cell proliferation, survival, death.Data from the assay component LTEA_HepaRG_GCLM was analyzed into 1 endpoint. This assay endpoint, LTEA_HepaRG_GCLM, was analyzed with bidirectional fitting relative to DMSO as the negative control and baseline of activity. Using a type of inducible reporter, measures of mRNA induction for gain or loss-of-signal activity can be used to understand regulation of transcription factor activity. To generalize the intended target to other relatable targets, this assay endpoint is annotated to the ligase intended target family, where the subfamily is C-N ligase.
A total of 1060 chemcials from the ToxCast library were tested in eight-point concentration-response experiments. Cell culture and cytotoxicity assays were conducted at Thermo Fisher Scientific's Custom Services facility (Madison, WI). A single lot of human HepaRG cells (Thermo Fisher Scientific, Frederick, MD) was used for the cell culture experiments. 96-well format collagen type I coated plates of human HepaRG cells were prepared using established methods. Briefly, cryopreserved HepaRG cells were thawed, plated at a density of approximately 100,000 cells/well in HepaRG Thaw, Plate, and General Purpose media (HPRG770, Thermo Fisher Scientific), and incubated for 48 hours. 0.5% DMSO was selected as vehicle control to balance the requisite need of DMSO in HepaRG cultures to maintain differentiation (for example, baseline metabolism, proportions of hepatocytes vs. cholangiocytes), while enabling further hepatic receptor pathway activation (for example, PXR and CAR) in response to chemical exposure. 48 hours after plating, the culture medium was replaced with HepaRG Serum-Free Incudtion Media. Cells were exposed to each test chemical in duplicate and maintained in CO2 incubators for another 48 hours. Chemical plates were thawed to room temperature and 200x concentrations of treatment groups were prepared. 8-point conentration-reponse curves were made with the highest exposure at 100 uM, followed by half-log dilutions, all in 0.5% DMSO. Each test plate contained variouse controls, induction positive controls (1mM phenobarbital), cytotoxicity positive controls ([…] aflatoxin B1), vehicle controls (0.5% DMSO), and total lysis controls (0.5% DMSO). Cell morphology images were taken using an Essen IncuCyte FLR automated microscope, with six 96-well plates imaged in about 24 minutes. Images were captured and exported and JPEG files. Spent culture media was transfered to black-well plates for the LDH assay, and remaining media was sorted at -80 C for later use. Cells were treated with RLT buffer and frozen until shipped for gene expression analysis. Total RNA was isolated from the cell suspension in 75 uL of Buffer RLT (Qiagen, Germantown, MD 20874) by Quintiles/Expression Analysis (Durham, NC) using a custom isolation procedure. Total RNA from each plate well was transferred to a preamplification plate. Fluidigm's 96.96 Dynamic ArrayTM (Fluidigm, Amsterdam, the Netherlands) technology was used for gene expression analyses by quantitative reverse transcription polymerase chain reaction (qRT-PCR, performed by Quintiles/Expression Analysis, Durham, NC)89. Standard TaqManTM Assays (Applied Biosystems/ThermoFisher Scientific, Foster City, CA) were used to assess the expression of 93 genes selected based on their selectivity and sensitivity to important hepatic receptors known to be modulated by environmental chemicals; importance in human hepatocyte functionality; and hepatotoxicity. […]
On to `Cc1ccn2nc(S(=O)(=O)Nc3c(F)cccc3F)nc2n1`, for which the call was inactive.
On to `CCOP(=S)(OCC)Oc1cc(C)nc(C(C)C)n1`, for which the compound was called inactive.
Still for that read-out and setting: the same measure for `Nc1c(Cl)cc([N+](=O)[O-])cc1Cl`: “inactive”; for `CCOP(=S)(OCC)OC(Cl)C(Cl)(Cl)Cl` (stereo not given): “inactive”.
Take `CCCCOC(=O)c1ccccc1C(=O)O`: the result was inactive.
For `CC(COc1ccc(Oc2ccccc2)cc1)Oc1ccccn1` (stereo not given), the result was inactive.
`CCC(=NOC/C=C/Cl)C1=C(O)CC(C2CCOCC2)CC1=O` (stereo not given): the outcome was inactive.
`COP(=O)(NC(C)=O)SC` (stereo not given): the result was inactive.
Turning to `Cc1nn(-c2cc(NS(C)(=O)=O)c(Cl)cc2Cl)c(=O)n1C(F)F`, the result was inactive.
The same measure, in the same setting: the same measure for `CN(C)[C@@H]1C(=O)C(C(N)=O)=C(O)[C@@]2(O)C(=O)C3=C(O)c4c(O)cccc4[C@@](C)(O)[C@H]3[C@H](O)[C@@H]12`: “inactive”.
Consider `CCCCN(CC)c1c([N+](=O)[O-])cc(C(F)(F)F)cc1[N+](=O)[O-]`, for which the compound was called inactive.
In the case of `CN(C)C(=O)Nc1cccc(C(F)(F)F)c1`, the compound was classed as inactive.
In the case of `Cc1cc(C2CC2)nc(Nc2ccccc2)n1`, the outcome was inactive.
On to `Nc1nc(N)nc(NC2CC2)n1`, for which the call was inactive.
Regarding `CCOP(=O)(SC(C)CC)N1CCSC1=O` (stereo not given), the result was inactive.
For `CC(C)[C@H](C(=O)O[C@H](C#N)c1cccc(Oc2ccccc2)c1)c1ccc(Cl)cc1`, the call was inactive.
Turning to `CSC1=N[C@@](C)(c2ccccc2)C(=O)N1Nc1ccccc1`, the AC50 was 25 µM (active).
For `FC(F)C(F)(F)OCC(Cn1cncn1)c1ccc(Cl)cc1Cl` (stereo not given), the AC50 is 13 µM (active).
`CCCSP(=O)(OCC)Oc1ccc(Br)cc1Cl` (stereo not given): the result was inactive.
For `CSc1nnc(C(C)(C)C)c(=O)n1N`, the call was inactive.
With `CCOP(=S)(OCC)Oc1ccc([N+](=O)[O-])cc1`, the outcome was inactive.
For `CCCOCC(=Nc1ccc(Cl)cc1C(F)(F)F)n1ccnc1`, the compound was classed as inactive.
On to `C#CCC1=C(C)C(OC(=O)C2C(C=C(C)C)C2(C)C)CC1=O` (stereo not given), for which the outcome was inactive.
On the same count and under the same terms, the same measure for `CC(Oc1cccc(Cl)c1)C(=O)O` (stereo not given): “inactive”; for `CC1=NNC(=O)N(/N=C/c2cccnc2)C1`: “inactive”.
`CON=C(C(=O)OC)c1ccccc1CON=C(C)c1cccc(C(F)(F)F)c1`: the outcome was inactive.
In the case of `CCc1cccc(CC)c1N(COC)C(=O)CCl`, the compound was called inactive.
With `C[Si](Cn1cncn1)(c1ccc(F)cc1)c1ccc(F)cc1`, the half-maximal activity concentration (AC50) is 62.8 µM (active).
As to `C[N+]1(C)CCCCC1`, the compound was classed as inactive.
Turning to `CCc1cccc(C)c1N(C(=O)CCl)C(C)COC` (stereo not given), the call was inactive.
For `C#CC(C)(C)NC(=O)c1cc(Cl)cc(Cl)c1`, the call was inactive.
For `CN(C)NC(=O)CCC(=O)O`, the compound was classed as inactive.
`CC1(C(=O)Nc2ccc(O)c(Cl)c2Cl)CCCCC1`: the outcome was inactive.
As for `CNC(=O)Oc1cccc2c1OC(C)(C)O2`, the outcome was inactive.
Same read-out and setting: the same measure for `CNC(=O)ON=C(C)SC`: “inactive”; for `CCCSP(=O)(OCC)SCCC`: “inactive”; for `COc1ccc(C(=CC(=O)N2CCOCC2)c2ccc(Cl)cc2)cc1OC`: “inactive”.
For `CC(=NC#N)N(C)Cc1ccc(Cl)nc1`, the result was inactive.
Turning to `S=C1NCCN1`, the outcome was inactive.
Turning to `CCCOc1nn(C(=O)NS(=O)(=O)c2ccccc2C(=O)OC)c(=O)n1C`, the compound was called inactive.
